Sampled rows, rich in hits. Any-hit rate of the full collection: about 12%.
AMA1 RON2 block: inhibitors of Plasmodium falciparum AMA1-RON2 interaction; AlphaScreen AMA1-biotinylated RON2 peptide binding; Potency, µM (series often up to 58.2 µM), usual class: inhibitors; actives 0.2% (n = 360,000); AID 720542; also: nearly all actives have a fitted effect of over 45% in size
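AMA1 (3D7) with his tag at 25 nM final met compounds first, then biotinylated RON2 peptide at 25 nM; detection used donor plus acceptor beads, 10 µg/mL apiece, read by AlphaScreen after 30 min at room temperature.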
Pf growth 48h: P. falciparum growth inhibition at 48 hours (one generation); AID 504832; actives 5.9% (n = 310,000); Potency, µM (highest dose often 28.7 µM), hits mostly inhibitors; P. falciparum luciferase growth in erythrocytes, 48 h
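Cell-based growth assay: transgenic P. falciparum expressing firefly luciferase, cultured in red cells within RPMI 1640 containing 0.5% w/v Albumax, 24 mM bicarbonate and gentamycin. A drop in luciferase activity indicates inhibition.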
NS1 function inh: blocks influenza NS1 protein function. Potency, µM (doses to about 46.1 µM). actives 0.4% (n = 270,000). AID 2326; calls by dose curve; also: actives are rising curves; nearly all actives have a fitted effect of over 50% in size
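Recovery from NS1-induced slow growth read by OD600 in budding yeast switched to galactose assay medium (pH 6.0, -URA) at 1:100 dilution. Compound 23 nl per well; the matching strain lacking NS1 serves as control.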
HCV inhibitor: blocks hepatitis C virus. Huh7.5.1 HCVcc-Cre infection, luciferase reporter, 44 h. Potency, µM (series often up to 41.8 µM), usual class: inhibitors. actives 3.4% (n = 340,000). AID 651820
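Compounds are dispensed onto cells plated 4 h earlier at 1,000 per well, with HCVcc-Cre virus (about 0.5 moi) added next. Following 44 h of culture, luminescent signal is measured for 15 sec after 15 min with substrate at room temperature.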
Pf growth 96h: P. falciparum growth inhibition at 96 hour, primary screen for plastid delayed-death inhibitors; P. falciparum luciferase reporter growth, 96 h; Potency, µM (titrated, usually from 28.7 µM), usual class: inhibitors; actives 6.9% (n = 320,000); AID 504834
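Two parasite generations (96 h, 37 C, 5% CO2) of compound exposure in infected erythrocytes (0.05% parasitemia, 2% hematocrit). Luciferase-reporter P. falciparum; decreased luminescence indicates inhibited growth, aimed at apicoplast-acting delayed death.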
SARS PLpro yeast: blocks SARS-CoV papain-like protease in a yeast assay; Potency, µM (doses to about 32.9 µM), hits mostly activators; actives 0.19% (n = 330,000); S. cerevisiae expressing SARS-CoV PLpro, growth rescue; AID 485353; calls by dose curve; also: nearly all actives have a fitted effect of over 55% in size
A number is an active result; - = inactive; ? = inconclusive; . = no result given; [ ] = dose if it differs, or a comment. Unless noted, calls follow the shape of the dose curve; as a rule, active = well fitted curve in the direction sought with a large enough effect; inconclusive = small, poorly fitted or top-dose-only effect, or another doubt; inactive = no such curve, though single readings can be large; an effect the other way counts as inactive or inconclusive.

SMILES	AMA1 RON2 block	Pf growth 48h	NS1 function inh	HCV inhibitor	Pf growth 96h	SARS PLpro yeast
COc1ccc(C(CNC(=O)c2oc3ccc(F)cc3c2C)N2CCCCC2)cc1 (configuration not stated)	-	?	-	11µM	-	-
Cc1cc(C)c2nc(NC(=O)CN3C(=O)NC4(CCCC4)C3=O)sc2c1	-	-	.	?	-	-
COC(=O)c1cc(S(=O)(=O)N(C)C2CCCCC2)cn1C	-	-	-	-	?	-
Cc1onc(-c2ccccc2Cl)c1C(=O)Nc1ccccc1O	-	-	-	-	-	-
c1ccc(CN2CCN(c3nc(NCc4ccco4)c4ccccc4n3)CC2)cc1	-	?	-	?	.	-
COc1cc(Cl)c(NC2=CC(=O)C(=O)c3ccccc32)c(OC)c1	-	0.37µM	.	15.8µM	?	-
CCOc1ccccc1N1CCN(C(=O)c2cc(-c3cccnc3)nc3c(Cl)cccc23)CC1	-	3.3µM	-	-	-	-
CCOC(=O)NC1(C(F)(F)F)NC(=O)N(c2ccc(F)cc2)C1=O (configuration not stated)	-	-	-	-	4.7µM	-
COC(=O)c1ccc(NC(=O)c2ccccc2-c2ccccc2C(=O)O)cc1	-	-	-	-	-	-
Clc1ccccc1-c1nn2c(-c3ccccn3)nnc2s1	-	8.28µM	-	-	-	-
Cc1ccc2c(C(=O)N3CCN(c4ccccc4)CC3)cc(-c3cccnc3)nc2c1C	-	2.3µM	-	?	-	-
COCc1c(C(=O)OCC(=O)N2c3ccccc3NC(=O)C2(C)C)oc2ccccc12	-	?	-	?	11.7µM	-
CCOC(=O)C1(CCc2ccccc2)CCN(Cc2cccc3cnccc23)CC1	-	?	-	10µM	7.4µM	-
CC(C)N=C(NC#N)SCc1ccccc1	-	-	-	-	-	-
CC1=NN(c2ccccc2)C(=O)C1C(=O)c1ccccc1 (configuration not stated)	-	-	-	-	-	?
CCN(CC1CCCO1)C(=O)CCc1nnc(CCc2ccccc2OC)o1 (configuration not stated)	-	-	-	-	-	-
CN(C)S(=O)(=O)c1cccc(NC(=O)c2ccccc2OCc2ccc(F)cc2)c1	-	12µM	-	6.3µM	?	-
Cn1c(=O)n(CC(=O)Nc2ccc(F)cc2)c2ccccc21	-	-	-	-	-	-
CN(C)S(=O)(=O)c1cc(NC(=O)Cn2ccsc2=N)ccc1Cl	-	-	.	-	-	-
CC(C)NS(=O)(=O)c1ccc(OCC(=O)N2CCN(Cc3ccc4c(c3)OCO4)CC2)c(Cl)c1	-	?	-	11.2µM	.	-
Cc1ccc(OCCN2CCN(c3nc(NCc4ccco4)c4ccccc4n3)CC2)cc1	-	?	-	11.2µM	-	-
CCOC(=O)c1c(NC(=O)CN2C(=O)C(=O)N(C(C)C)C2=O)sc(C)c1CC	-	?	.	?	-	-
CNc1nnc(SCC(=O)c2c(N)n(C3CC3)c(=O)[nH]c2=O)s1	-	-	.	-	-	-
CC(NC(=O)c1ccc(N(C)C)cc1)C(c1cccs1)N1CCN(C)CC1 (configuration not stated)	-	-	-	10µM	-	-
Cc1c(C)n2c(SCC(=O)N3CC(C)OC(C)C3)nnc2[nH]c1=O (configuration not stated)	-	?	.	-[8.37 µM]	5.2µM	-
SMILES	AMA1 RON2 block	Pf growth 48h	NS1 function inh	HCV inhibitor	Pf growth 96h	SARS PLpro yeast
COc1ccc(N2CCN(C(=O)c3cc4c(-c5ccc(Cl)cc5)nn(C)c4s3)CC2)cc1	?	.	-	-	?	-
Cc1ccc(C(=O)NCC(c2ccco2)N2CCOCC2)cc1 (configuration not stated)	-	?	.	-[8.37 µM]	6.57µM	-
CCCCn1c(N)c(N(CC(C)C)C(=O)C2CCN(S(=O)(=O)c3ccc(C)c(C)c3)CC2)c(=O)[nH]c1=O	-	2.6µM	-	-	2.3µM	-
CC(NC(=O)c1cccs1)C(c1cccs1)N1CCN(c2ccccc2)CC1 (configuration not stated)	-	9.28µM	?	?	-	-
c1ccc(COc2cncc(-c3cccnc3)c2)cc1	-	10µM	.	?	?	-
O=C(OCC(=O)N1CCc2ccccc21)[C@@H]1CC(O)CN1S(=O)(=O)c1ccc(Cl)cc1 (some centres not stated)	-	.	.	-	.	-
COc1cccc(N2CC(C(=O)Nc3nnc(SCC(=O)NCc4ccco4)s3)CC2=O)c1 (configuration not stated)	-	-	-	-	?	-
CC(C)CNC(=O)c1ccccc1NC(=O)c1ccc(CSc2ccccc2)cc1	-	13.1µM	-	?	10.4µM	-
Cc1onc(-c2ccccc2)c1C(=O)OCC(=O)Nc1ccccc1	-	?	.	-	-	-
Cc1ccc(N(CCC(=O)O)S(=O)(=O)c2ccccc2)cc1	-[2.32 µM]	-	-	-	-	-
COc1ccc(C(CNC(=O)c2ccc(C)c(S(=O)(=O)Nc3ccccc3OC)c2)N2CCCC2)cc1 (configuration not stated)	-	4.1µM	?	-	?	-
CC(=O)Nc1cc(OC(C)=O)c2nonc2c1OC(C)=O	-	10.4µM	-	?	-	-
Cc1ccc(OC(C)C(=O)Nc2cccc(S(=O)(=O)N3CCCCCC3)c2)cc1 (configuration not stated)	-	.	.	.	.	.
CCn1c(Cc2ccc(OC)cc2)nnc1SCc1nc2ccccc2c(=O)[nH]1	-	-	.	-	?	-
CC(NC(=S)NC1CCCCC1)c1ccc(C(C)(C)C)cc1 (configuration not stated)	-	5.9µM	-	?	-	-
CC(C)Oc1ccccc1NC(=O)CSc1nc2ccccc2c(=O)n1C	-	-	-	?	-	-
CN(C)S(=O)(=O)c1ccc(N=Cc2c(C(F)(F)F)[nH]n(C)c2=O)cc1	-	-	.	-	-	-
CCOc1ccccc1NC(=O)C1CCN(S(=O)(=O)c2ccc(OC)c(OC)c2)CC1	-	-	-	-	6.6µM	-
c1ccc(-n2cnc3cc(NCc4cccs4)ccc32)cc1	-	-	-	-	-	-
COc1ccc(NC(=O)c2ccc3c(=O)n4c(nc3c2)CCCCC4)cc1	-	-	-	?	-	-
Cc1ccc(NC(=O)CSc2nn(-c3ccc(Cl)cc3)c(=S)s2)cc1S(=O)(=O)N(C)C	-	?	-	13µM	?	-
COc1ccc(-c2cc3nc(C4CCN(C(=O)OC(C)(C)C)CC4)c(C(=O)O)cn3n2)cc1	-	1.3µM	-	-	-	-
COc1ccc(OC)c(C2Nc3ccccc3NC3=C2C(=O)CC(C)(C)C3)c1 (configuration not stated)	-	-	-	-	4.1µM	-
C/C=C(\C)C(=O)NCCN1C2=NC[C@@H](C)N2C[C@@H]1Cc1ccc(OC)cc1	-	-	-	-	-	-
COC(=O)c1nc(-c2ccccc2)oc1N1CCOCC1	-	-	-	?	-	-
SMILES	AMA1 RON2 block	Pf growth 48h	NS1 function inh	HCV inhibitor	Pf growth 96h	SARS PLpro yeast
Cc1cc(C)cc(OCC(=O)Nc2ccc3c(c2)OCCO3)c1	-	-	.	-	-	-
Cc1cccc([C@@H]2[C@@H]3C(=O)N(Cc4ccccc4)C(=O)[C@@H]3[C@]3(Cc4ccc(Cl)cc4)C(=O)N(c4ccc(Br)cc4)C(=O)N23)c1	-	?	?	-	8.3µM	-
COc1ccc(OCc2cc(C(=O)NC3CCOC(C)(C)C3)no2)c2ccccc12 (configuration not stated)	.	9.3µM	-	.	1.2µM	-
CCOC(=O)c1cnc2c(ccc3ccccc32)c1NCCCN(C)C	-	4.1µM	-	?	?	-
Nc1ccn([C@@H]2O[C@H](CNCC3=CCOc4ccc(O)cc43)[C@@H](O)[C@H]2O)c(=O)n1	-	.	.	.	.	.
O=C(Cc1cccs1)Nc1cccc(-c2ccc3nncn3n2)c1	-	?	.	-	-	-
